The results in this text go back to PubChem BioAssay (Tox21).

The nature of assay [1]: qHTS assay to identify small molecule antagonists of the peroxisome proliferator-activated receptor delta (PPARd) signaling pathway - cell viability counter screen (AID 743213). Note: nearly all actives have a fitted effect of over 50% in size. Note: potency is the fitted concentration of half-maximal effect. Summed up:
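HEK293H PPARd UAS-bla cells, 5 h pre-incubation, compound + L165041 300 nM final, 17 h 37 C; B/G FRET substrate 2 h RT; then CellTiter-Glo 30 min RT, luminescence.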
(qHTS replaces the single test concentration by a dilution series.)

The target in assay [2] is Peroxisome proliferator-activated receptor delta (Homo sapiens) (UniProt Q03181). The assay is described as follows: qHTS assay to identify small molecule antagonists of the peroxisome proliferator-activated receptor delta (PPARd) signaling pathway (AID 743215; active = well fitted inhibition curve with a large enough effect in the signal ratio in the repeat runs, not every such curve was filed as active; the % refers to the signal ratio;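 note: cells stimulated with agonist L165041 at 300 nM final during compound exposure; series mostly up to about 62 µM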). Summed up:
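Agonist L165041 (300 nM final) added with compound to PPARd-bla HEK293H UAS-bla reporter cells; 17 h incubation at 37 C. Read-out: LiveBLAzer FRET substrate, 2 h at room temperature, fluorescence intensity.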

Assay [3] is described as follows: qHTS assay to identify small molecule agonists of the farnesoid-X-receptor (FXR) signaling pathway - cell viability counter screen (AID 743218). Note: nearly all actives have a fitted effect of over 45% in size. Note: potency is the fitted concentration of half-maximal effect. The method, boiled down: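 Viability counter screen in the same wells: CellTiter-Glo luminescence, 30 min room-temperature incubation, measured after the beta-lactamase read. Cells were GeneBLAzer FXR-UAS-bla HEK 293T, compound-treated 16 h at 37C.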

Assay [4] can be described thus: qHTS assay to identify small molecule antagonists of the farnesoid-X-receptor (FXR) signaling pathway - cell viability counter screen (AID 743221; active = well fitted cell-killing curve with a large enough effect in the repeat runs, not every such curve was filed as active; note: nearly all actives have a fitted effect of over 50% in size). The method, boiled down: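 Quantitative HTS of the Tox21 10K library run in parallel with the beta-lactamase reporter read. HEK 293T cells carrying a UAS-driven bla reporter got compound and 50 uM CDCA (final) for 16 h; ATP-based luminescence followed.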

Assay [5] in a line: qHTS assay to identify small molecule agonists of the vitamin D receptor (VDR) signaling pathway - cell viability counter screen (AID 743224). Note: series mostly up to about 63 µM; nearly all actives have a fitted effect of over 50% in size. The method, boiled down:
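Counter screen run in the same wells as the VDR-bla reporter assay: CellTiter-Glo luminescence, 30 min at room temperature, after 16 h compound treatment at 37C of cells pre-plated for 4 h.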

Assay [6] is described as follows: qHTS assay to identify small molecule agonists of the NFkB signaling pathway - cell viability counter screen (AID 1159515; calls by dose curve; note: series mostly up to about 61 µM; nearly all actives have a fitted effect of over 55% in size). Summed up: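 Read by CellTiter-Glo luminescence (30 min, room temperature) in the wells also used for the beta-lactamase FRET read. ME-180 NFkB-bla cells at 2,000 per well were plated overnight, then exposed to compound for 5 hr at 37 C.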

Assay [7] in a line: qHTS assay to identify small molecule agonists of the endoplasmic reticulum stress response signaling pathway (AID 1159516; active = well fitted activation curve with a large enough effect in the signal ratio in the repeat runs, not every such curve was filed as active; the % refers to the signal ratio). The method, boiled down: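 Ratiometric FRET readout (405 nm excitation; 460 and 530 nm emission) of a beta-lactamase gene driven by the ER stress response element, after 2 hr substrate loading. HeLa ESRE-bla cells were seeded overnight and treated with compounds for only 5 hr at 37 C.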

The nature of assay [8]: qHTS assay to identify small molecule agonists of the endoplasmic reticulum stress response signaling pathway - cell viability counter screen (AID 1159517; calls by dose curve; note: series mostly up to about 61 µM; nearly all actives have a fitted effect of over 50% in size). Summed up:
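Steps: seed 1,500 ESRE-bla HeLa cells per well; incubate overnight at 37 C, 5% CO2; add compounds in DMSO for 5 hr; run FRET substrate 2 hr RT; add CellTiter-Glo, wait 30 min, read luminescence.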

A short description of assay [9]: qHTS assay to identify small molecule antagonists of the retinoid-related orphan receptor gamma (ROR-gamma) signaling pathway - cell viability counter screen (AID 1159520). Note: nearly all actives have a fitted effect of over 50% in size. Summed up: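 Tet-on ROR gamma CHO cells were given compounds for 2 hr, then doxycycline hyclate at 1 uM final, and incubated 16 hr at 37 C. Viability was measured as ATP content by CellTiter-Glo luminescence.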

Assay [10] has as its target Nuclear receptor ROR-gamma (Homo sapiens) (UniProt P51449). The assay is described as follows: qHTS assay to identify small molecule antagonists of the retinoid-related orphan receptor gamma (ROR-gamma) signaling pathway (AID 1159521; note: nearly all actives have a fitted effect of over 50% in size; note: potency is the fitted concentration of half-maximal effect). The method, boiled down:
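RORγ antagonism is scored from reduced reporter luminescence in Tet-on CHO cells. Induction used 1 uM final doxycycline hyclate for 16 h at 37 C, following a 2 h compound exposure.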

Assay [11] is described as follows: qHTS assay to identify small molecule agonists of the AP-1 signaling pathway - cell viability counter screen (AID 1159525; calls by dose curve; note: nearly all actives have a fitted effect of over 55% in size). Summed up: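 Same-well cytotoxicity counter screen of the Tox21 10K library in ME-180 cells. The readout is ATP-dependent luminescence after 5 h compound treatment. Data are normalised to DMSO and tetra n-octyl ammonium bromide controls.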

The nature of assay [12]: qHTS assay to identify small molecule agonists of the AP-1 signaling pathway (AID 1159526; calls by dose curve).
A short description of assay [13]: qHTS assay to identify small molecule agonists of the RXR signaling pathway - cell viability counter screen (AID 1159529). The method, boiled down:
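Cell viability is measured by CellTiter-Glo luminescence, 30 min at room temperature, in wells already read for beta-lactamase. Engineered HEK 293T cells (RXR-alpha-UAS-bla) are dosed 16 hr at 37 C. Tetraoctyl ammonium bromide serves as positive control.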

A short description of assay [14]: qHTS assay to identify small molecule antagonists of the vitamin D receptor (VDR) signaling pathway - cell viability counter screen (AID 743225). Note: nearly all actives have a fitted effect of over 50% in size. Summed up: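 Cells (VDR-UAS-bla HEK 293T) are plated, rested 4 h at 37C, dosed with compound and 3 nM final 1-alpha,25-dihydroxy vitamin D3, and incubated 16 h. Viability is taken from CellTiter-Glo luminescence in the reporter wells.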

The target of assay [15] is Vitamin D3 receptor (Homo sapiens) (UniProt P11473). The assay is described as follows: qHTS assay to identify small molecule agonists of the vitamin D receptor (VDR) signaling pathway (AID 743222; calls by dose curve). Summed up: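 Agonist mode, beta-lactamase reporter: fluorescence from LiveBLAzer B/G FRET substrate (2 h, room temperature) read after 16 h compound treatment at 37 C of VDR-bla cells, which were pre-incubated 4 h after seeding.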

Assay [16] addresses Retinoic acid receptor RXR-alpha (Homo sapiens) (UniProt P19793). The assay is described as follows: qHTS assay to identify small molecule agonists of the RXR signaling pathway (AID 1159527; calls by dose curve; note: nearly all actives have a fitted effect of over 35% in size). The method, boiled down: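 qHTS of the Tox21 10K library in GeneBLAzer RXR-alpha HEK 293T cells carrying a beta-lactamase reporter […]; 16 hr treatment, 9-cis retinoic acid as agonist control, FRET read-out.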

In assay [17] the target is Vitamin D3 receptor (Homo sapiens) (UniProt P11473). The assay is described as follows: qHTS assay to identify small molecule antagonists of the vitamin D receptor (VDR) signaling pathway (AID 743223; active = well fitted inhibition curve with a large enough effect in the signal ratio in the repeat runs, not every such curve was filed as active; the % refers to the signal ratio). The method, boiled down:
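Fluorescence from LiveBLAzer B/G FRET substrate, read after 2 h at room temperature, reflects beta-lactamase reporter activity in VDR-bla cells treated 16 h at 37C with compounds and agonist 1alpha,25-dihydroxyvitamin D3 (3 nM final).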

Assay [18] concerns the target Peroxisome proliferator-activated receptor delta (Homo sapiens) (UniProt Q03181). The experiment in a line: qHTS assay to identify small molecule agonists of the peroxisome proliferator-activated receptor delta (PPARd) signaling pathway (AID 743212; calls by dose curve). Summed up: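 Read-out: beta-lactamase FRET fluorescence after 2 h room-temperature incubation with LiveBLAzer B/G substrate. Cells were HEK293H carrying a UAS-bla reporter for PPARd, treated at 37 C with DMSO-dissolved compounds.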

The target in assay [19] is Bile acid receptor (Homo sapiens) (UniProt Q96RI1). The assay is described as follows: qHTS assay to identify small molecule antagonists of the farnesoid-X-receptor (FXR) signaling pathway (AID 743217; active = well fitted inhibition curve with a large enough effect in the signal ratio in the repeat runs, not every such curve was filed as active; the % refers to the signal ratio). Summed up:
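Antagonist mode: chenodeoxycholic acid at 50 uM final stimulates a UAS-driven beta-lactamase reporter in HEK 293T FXR-bla cells during 16 h, 37C compound exposure. Read-out is FRET substrate fluorescence after 2 h at room temperature.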

The target is the same in assay [20]. The assay is described as follows: qHTS assay to identify small molecule agonists of the farnesoid-X-receptor (FXR) signaling pathway (AID 743220; active = well fitted activation curve with a large enough effect in the signal ratio in the repeat runs, not every such curve was filed as active; the % refers to the signal ratio). The method, boiled down: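 FXR-UAS-bla HEK 293T cells carrying a UAS-driven beta-lactamase reporter were plated for 5 h at 37C/5% CO2, then exposed to DMSO-dissolved Tox21 10K compounds for 16 h at 37C. A LiveBLAzer B/G FRET substrate was loaded for 2 h at room temperature before fluorescence reading.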

“And” between values parts separate entries of the source, which are not always exact repeats. Identical values can stand only once. Records with an inconclusive call do not appear. Values without a mark were called inactive. The source made the active and inactive calls. Unless noted, calls come from the whole dose curve; as a rule, active = well fitted curve in the direction sought with a large enough effect in the repeat runs; inconclusive = weak or mixed curves; inactive = no such curve, though single readings can be large; an effect the other way counts as inactive or inconclusive.

Chain of Peroxisome proliferator-activated receptor delta (Homo sapiens) (Q03181 whole entry, looked up): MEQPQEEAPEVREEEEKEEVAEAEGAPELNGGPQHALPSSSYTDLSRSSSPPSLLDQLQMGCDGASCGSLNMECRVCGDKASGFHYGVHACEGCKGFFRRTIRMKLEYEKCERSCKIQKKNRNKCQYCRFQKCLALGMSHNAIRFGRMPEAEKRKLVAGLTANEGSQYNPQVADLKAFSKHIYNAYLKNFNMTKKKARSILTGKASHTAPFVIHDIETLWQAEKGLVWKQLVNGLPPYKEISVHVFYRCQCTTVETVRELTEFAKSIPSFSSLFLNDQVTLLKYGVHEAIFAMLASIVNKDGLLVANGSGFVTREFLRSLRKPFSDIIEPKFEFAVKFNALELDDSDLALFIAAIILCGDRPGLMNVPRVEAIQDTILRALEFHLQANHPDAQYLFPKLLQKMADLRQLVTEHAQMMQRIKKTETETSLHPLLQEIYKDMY
Chain of Retinoic acid receptor RXR-alpha (Homo sapiens) (P19793 whole entry, looked up): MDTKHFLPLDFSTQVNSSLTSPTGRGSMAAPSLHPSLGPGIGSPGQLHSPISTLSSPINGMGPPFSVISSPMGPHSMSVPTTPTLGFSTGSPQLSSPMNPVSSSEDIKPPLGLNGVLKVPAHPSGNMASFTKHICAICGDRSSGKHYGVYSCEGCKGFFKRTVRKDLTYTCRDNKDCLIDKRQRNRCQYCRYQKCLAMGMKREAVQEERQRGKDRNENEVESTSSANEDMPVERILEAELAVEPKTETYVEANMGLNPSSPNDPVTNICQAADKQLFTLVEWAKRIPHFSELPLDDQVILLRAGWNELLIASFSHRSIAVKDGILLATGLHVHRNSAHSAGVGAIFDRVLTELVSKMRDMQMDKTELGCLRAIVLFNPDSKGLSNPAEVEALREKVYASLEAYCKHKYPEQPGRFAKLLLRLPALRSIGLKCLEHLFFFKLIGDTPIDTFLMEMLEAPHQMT
Chain of Bile acid receptor (Homo sapiens) (Q96RI1 whole entry, looked up): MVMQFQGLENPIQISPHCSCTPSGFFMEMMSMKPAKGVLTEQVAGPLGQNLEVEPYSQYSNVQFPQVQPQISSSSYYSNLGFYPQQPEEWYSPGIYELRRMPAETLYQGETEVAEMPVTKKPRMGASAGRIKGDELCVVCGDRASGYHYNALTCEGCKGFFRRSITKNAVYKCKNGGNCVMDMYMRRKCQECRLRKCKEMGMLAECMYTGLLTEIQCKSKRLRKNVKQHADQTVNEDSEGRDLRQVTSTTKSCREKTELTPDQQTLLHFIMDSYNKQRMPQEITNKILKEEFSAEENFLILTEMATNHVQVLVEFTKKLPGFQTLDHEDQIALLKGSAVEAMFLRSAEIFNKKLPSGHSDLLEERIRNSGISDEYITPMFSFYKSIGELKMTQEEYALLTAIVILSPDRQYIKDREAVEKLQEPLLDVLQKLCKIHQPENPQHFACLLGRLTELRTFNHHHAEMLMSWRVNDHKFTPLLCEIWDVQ
Chain of Vitamin D3 receptor (Homo sapiens) (P11473 whole entry, looked up): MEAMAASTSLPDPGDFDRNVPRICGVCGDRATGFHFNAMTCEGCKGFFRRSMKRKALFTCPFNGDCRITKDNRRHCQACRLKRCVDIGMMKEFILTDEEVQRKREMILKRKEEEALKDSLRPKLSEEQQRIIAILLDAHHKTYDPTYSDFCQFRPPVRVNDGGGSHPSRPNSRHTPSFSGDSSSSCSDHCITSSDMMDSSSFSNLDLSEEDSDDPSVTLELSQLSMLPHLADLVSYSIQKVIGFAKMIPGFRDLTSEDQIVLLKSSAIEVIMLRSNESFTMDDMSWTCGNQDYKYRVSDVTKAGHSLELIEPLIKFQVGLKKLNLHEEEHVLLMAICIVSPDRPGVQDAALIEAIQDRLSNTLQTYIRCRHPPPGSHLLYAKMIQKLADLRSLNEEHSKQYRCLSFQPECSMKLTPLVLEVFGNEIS

For `COC(=O)[C@H]1[C@H]2C[C@@H]3c4[nH]c5cc(OC)ccc5c4CCN3C[C@H]2C[C@@H](OC(=O)c2cc(OC)c(OC)c(OC)c2)[C@@H]1OC`, the Potency is 17.9 µM (active) in assay [1]; 22.5 µM (active) in assay [3]; 30.6 µM (active) and 28.1 µM (active) in assay [10]. For the same compound, the Potency entry in [2], in assay [4], in assay [5], in assay [6], in [8] and in assay [9] was “inactive” each time. Also, the Potency result in assay [11], in assay [12] and in [13] was “inactive” throughout. Further, the outcome in [7] was inactive.
As for `NCCO`, the Potency entry in assay [1], in [3], in assay [4], in [5], in [14] and in assay [6] was “inactive” in each case. The Potency result in assay [8], in assay [9], in assay [10], in [11], in assay [12] and in [13] was “inactive” each time. Besides, in assay [7], the compound was classed as inactive.
As for `CC(C)(C)c1ccccc1`, the Potency entry in [1], in assay [3], in assay [4], in [15], in assay [5] and in [6] was “inactive” each time. In addition, the Potency entry in assay [8], in [9], in assay [10], in assay [11], in assay [12] and in [16] was “inactive” in each case. The Potency result in [13] was “inactive”. The call in [7] was inactive.
As for `CC(C)(C)NC(=O)[C@@H]1CN(Cc2cccnc2)CCN1C[C@@H](O)C[C@@H](Cc1ccccc1)C(=O)N[C@H]1c2ccccc2C[C@H]1O`, the Potency entry in assay [1], in assay [3], in assay [4], in assay [15], in assay [17] and in [5] was “inactive” each time. In addition, the Potency entry in assay [14], in assay [6], in [8], in assay [9], in assay [10] and in [11] was “inactive” throughout. The Potency entry in [12], in assay [16] and in assay [13] was “inactive” in each case. In addition, the call in assay [7] was inactive.
Regarding `CC(C(O)c1ccc(O)cc1)N1CCC(Cc2ccccc2)CC1` (configuration not stated), the Potency result in assay [1], in assay [3], in assay [4], in assay [5], in [6] and in assay [8] was “inactive” in each case. Besides, the Potency entry in [9], in [10], in assay [11], in [12] and in assay [13] was “inactive” throughout. For the same compound, the outcome in assay [7] was inactive.
Turning to `O=C(O)c1cc(Cl)cc(Cl)c1`, the Potency entry in [18], in assay [1], in assay [2], in assay [3], in assay [4] and in assay [5] was “inactive” each time. The Potency entry in [6], in assay [8], in assay [9], in assay [10], in assay [11] and in [12] was “inactive” throughout. Moreover, in assay [13], the Potency result was “inactive”. Moreover, the outcome in [7] was inactive.
On to `O=C(OCc1ccccc1)c1ccc(O)cc1`, for which the Potency result in assay [1], in assay [19], in assay [3], in assay [20], in [4] and in assay [5] was “inactive” each time. Further, the Potency entry in [6], in [8], in assay [9], in assay [10], in assay [11] and in assay [12] was “inactive” each time. In addition, the Potency result in assay [16] and in assay [13] was “inactive” each time. Further, the call in assay [7] was inactive.
With `CCCCN(CCO)CCCC`, the Potency result in [18], in assay [1], in [2], in assay [19], in assay [3] and in [20] was “inactive” each time. Also, the Potency result in [4], in assay [15], in assay [17], in assay [5], in assay [14] and in assay [6] was “inactive” each time. The Potency result in assay [8], in assay [9], in assay [10], in assay [11], in assay [12] and in [13] was “inactive” each time. For the same compound, the result in assay [7] was inactive.
On to `CC[C@@H](N)CO`, for which the Potency entry in assay [18], in [1], in assay [2], in assay [3], in assay [4] and in assay [15] was “inactive” in each case. The Potency result in assay [17], in assay [5], in [6], in assay [8], in [9] and in assay [10] was “inactive” in each case. For the same compound, the Potency entry in assay [11], in assay [12] and in assay [13] was “inactive” each time. The compound was classed as inactive in assay [7].
